Results reported in PubChem BioAssay.
Calls of active or inactive are those of the source. Unless noted, no rule for the calls is given here.

How the values were obtained:
[1] = tested on: Wnt5a (protein binding on small-molecule microarray); assay: small molecules binding Wnt5a protein – biophysical, small-molecule microarray, 635/667 nm fluorescence, primary screen (AID 1142); settings: 635 nm fluorescence, higher = more signal;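 also: fluorescence read at 667 nm with signal to noise per printed feature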
[2] = ATP-based viability of Huh7 replicon cells – cell-based, CellTiter-Glo luminescence, basal, 48 h, cytotoxicity control for HCV replication inhibitor project, primary screen (AID 1143); settings: higher = more signal, called active from +8 up or from −8 down;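 also: Huh7 hepatoma cells carrying a hepatitis C replication reporter with no stimulus; test concentration not given here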
[3] = Pseudomonas biofilm growth suppression – PAO1 strain, BacTiter-Glo luminescence, LB-PBS, primary screen (AID 1144); settings: P. aeruginosa PAO1 biofilm, 12 h, higher = more signal
[4] = basal CRE-LacZ reporter activity in PC12 – cell-based, unstimulated, primary screen (AID 1145); settings: no forskolin, luminescence, 4.5 h, higher = more signal, called active from +8 up or from −8 down
[5] = forskolin-driven CRE-LacZ activity in PC12 – cell-based, CRE-LacZ reporter, forskolin-stimulated, primary screen (AID 1146); settings: luminescence, 4.5 h, higher = more signal, called active from +8 up or from −8 down;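 also: PC12 cells with 6xCRE LacZ reporter stimulated by forskolin 10 µM; beta-galactosidase reporter signal reflecting CREB driven transcription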
[6] = biological target: Streptavidin (Streptomyces avidinii) (UniProt P22629); assay: compounds binding control protein streptavidin – biophysical, small-molecule microarray, 635/667 nm fluorescence, artefact control for SMM compound annotation, primary screen (AID 1147); settings: higher = more signal;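 also: signal reflects streptavidin binding to arrayed compounds as a control protein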
[7] = probe aInhba binding on compound microarray – biochemical, small-molecule microarray, 635/667 nm fluorescence, primary screen (AID 1148); settings: higher = more signal;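 also: score merges 667nm spot fluorescence with signal-to-noise for antibody binding to printed compounds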
Torsin-1A (Homo sapiens) [8] = biological target: Torsin-1A (Homo sapiens) (UniProt O14656); assay: TOR1A wild-type binding on microarray – cell lysate, small-molecule microarray, lysate, 635/667 nm, primary screen (AID 1149); settings: COS7 hTOR1A-WT lysate, 635 nm fluorescence, higher = more signal
Torsin-1A (Homo sapiens) [9] = biological target: Torsin-1A (Homo sapiens) (UniProt O14656); assay: torsin A mutant lysate binding on microarrays – cell lysate, small-molecule microarray, COS7 lysate, 635/667 nm fluorescence, primary screen (AID 1150); settings: COS7 hTOR1A mutant lysate, 635 nm fluorescence, higher = more signal;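 also: score pools 667 nm emission and signal to noise measuring lysate protein binding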
[10] = tested on: Sonic hedgehog protein (Shh); assay: Sonic hedgehog microarray binding compounds – biochemical, small-molecule microarray, 635/667 nm fluorescence, primary screen (AID 1151); settings: 635 nm fluorescence, higher = more signal;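 also: Shh protein binding to compounds spotted on small-molecule microarray slides; score combines spot fluorescence intensity with signal-to-noise across triplicate slides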

Chain of Streptavidin (Streptomyces avidinii) (P22629 whole entry, looked up): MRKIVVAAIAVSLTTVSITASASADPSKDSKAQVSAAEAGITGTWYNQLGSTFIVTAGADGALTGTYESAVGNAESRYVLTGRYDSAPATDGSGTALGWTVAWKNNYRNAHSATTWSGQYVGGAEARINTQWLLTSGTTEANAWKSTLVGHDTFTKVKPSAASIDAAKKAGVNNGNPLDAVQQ
Chain of Torsin-1A (Homo sapiens) (O14656 whole entry, looked up): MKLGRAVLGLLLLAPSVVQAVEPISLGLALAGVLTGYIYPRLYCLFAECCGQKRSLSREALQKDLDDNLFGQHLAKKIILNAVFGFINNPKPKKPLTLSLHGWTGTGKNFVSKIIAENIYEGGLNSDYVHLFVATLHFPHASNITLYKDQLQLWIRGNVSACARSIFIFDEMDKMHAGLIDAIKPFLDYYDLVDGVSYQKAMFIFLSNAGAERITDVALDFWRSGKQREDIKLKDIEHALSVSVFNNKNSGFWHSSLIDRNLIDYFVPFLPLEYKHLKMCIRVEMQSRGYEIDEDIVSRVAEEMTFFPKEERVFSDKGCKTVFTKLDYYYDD

| SMILES | composite z-score [1] | z-score [2] | z-score [3] | z-score [4] | z-score [5] | composite z-score [6] | composite z-score [7] | composite z-score (Torsin-1A (Homo sapiens) [8]) | composite z-score (Torsin-1A (Homo sapiens) [9]) | composite z-score [10] |
| --- | --- | --- | --- | --- | --- | --- | --- | --- | --- | --- |
| CCC(CC)C(O)C1C=CC2C(=O)N(C)C(=O)C2N1N1CCCCC1 (stereo not given) | 0.323 | 0.374 (inactive) | -0.328 (inactive) | 0.0501 (inactive) | 1.06 (inactive) | 1.51 | 0.3 | 0.504 | 0.844 | 0.959 |
| C=CCOC(=O)[C@@H]1[C@H]2C(=O)O[C@H](c3ccccc3)[C@H](c3ccccc3)N2[C@H](c2ccc(OCCOC(=O)[C@H]3C[C@H]4C(=O)NCC(=O)N4[C@H]3c3ccc(O)cc3)cc2)[C@@]12C(=O)Nc1ccc(I)cc12 | 0.266 | -0.199 (inactive) | 0.22 (inactive) | -0.394 (inactive) | -0.732 (inactive) | 0.868 | -0.0163 | 1.11 | 0.854 | 1.81 |
| C=CCNC(=O)[C@@H]1[C@H]2C(=O)O[C@H](c3ccccc3)[C@H](c3ccccc3)N2[C@H](c2ccccc2OCCO)[C@@]12C(=O)N(C(=O)OCCOC)c1ccc(C#CCCO)cc12 | 0.304 | -3.34 (inactive) | -0.976 (inactive) | -0.0768 (inactive) | -0.466 (inactive) | 0.284 | 0.0649 | 0.338 | 1.35 | 1.06 |
| C=CCC(OC(C)=O)[C@@H]1[C@@H](N(Cc2cc3ccccc3o2)C(=O)Cc2ccc(OC)cc2)c2cc(OCCCO)ccc2N1C(=O)Cc1ccc(OC)cc1 (stereo not given in full) | -0.0737 | -1.17 (inactive) | 0.0258 (inactive) | 0.469 (inactive) | -0.0385 (inactive) | -0.213 | 0.168 | 0.29 | 0.34 | 0.551 |
| NC(=O)N1C(=O)C2C(C1=O)C1C=C(CCCO)C2C(c2ccc(CN3CCCC3)cc2)N1Cc1cccc(OC(F)(F)F)c1 (stereo not given) | 0.232 | -0.596 (inactive) | 0.963 (inactive) | 0.494 (inactive) | -0.679 (inactive) | -0.157 | -0.0736 | 0.094 | 0.462 | 1.86 |
| COC(=O)C1(CC(C)C)C=C2C(=C(C(C)C)C(=O)C2C)CN1 (stereo not given) | -0.187 | 0.254 (inactive) | 0.825 (inactive) | 1.34 (inactive) | -0.872 (inactive) | -0.469 | -0.0791 | -0.742 | -0.15 | -0.702 |
| CCCCN1CC=CC23O[C@@H]4/C=C\CCC(C)OC(=O)C4[C@H]2C(=O)N(C(C)CO)[C@@H]3C1=O (stereo not given in full) | -0.0151 | 0.24 (inactive) | -0.297 (inactive) | -0.497 (inactive) | -0.21 (inactive) | -0.447 | -0.161 | -0.185 | -1.01 | -0.0387 |
| COc1ccc([Si](C)(C)[C@H]2[C@H](CCn3cc([C@H](O)c4ccccc4)nn3)O[C@@]3(C(=O)N(c4ccccc4)c4ccccc43)[C@@H]2C)cc1 | 0.04 | -4.47 (inactive) | 0.674 (inactive) | 0.236 (inactive) | 0.115 (inactive) | -0.265 | -0.0087 | 0.96 | -0.242 | 1.97 |
| COC(=O)[C@@]1(Cc2ccccc2CN=[N+]=[N-])COC(c2ccc(OCCCO)cc2)=N1 | -1.09 | -3.56 (inactive) | -0.0995 (inactive) | 1.19 (inactive) | -0.244 (inactive) | -1.25 | -0.203 | -3.23 | -2.37 | -1.15 |
| COCC(=C=CC[C@@H](O)c1ccc(OCCO)cc1)C[C@@H](O)COCc1ccccc1 | 1.05 | -0.959 (inactive) | -0.498 (inactive) | 10.3 (active) | -0.487 (inactive) | -0.223 | 0.0345 | 0.681 | 1.43 | 1.54 |
| COCCOC(=O)N1C(=O)[C@@]2(c3ccccc31)[C@H](c1ccc(OCCO)cc1)N1[C@H](c3ccccc3)[C@H](c3ccccc3)OC(=O)[C@H]1[C@@H]2C(=O)N1CCN(c2ncccn2)CC1 | 0.453 | -2 (inactive) | -0.266 (inactive) | 0.22 (inactive) | 4.01 (inactive) | 0.826 | 0.134 | 0.819 | 0.794 | 1.86 |
| CC1CC/C=C\[C@H]2OC34C=CCN(c5ccc(Cl)cc5)C(=O)[C@H]3N(CCCO)C(=O)[C@]4(C)C2C(=O)O1 (stereo not given in full) | -0.785 | -0.0438 (inactive) | 1.63 (inactive) | 0.988 (inactive) | 0.22 (inactive) | -1.02 | -0.253 | -2.1 | -0.989 | 0.424 |
| COc1ccc([Si](C)(C)[C@H]2[C@H](CC(=O)N3Cc4ccccc4C[C@H]3CO)O[C@@]3(C(=O)N(Cc4cccc(N5C(=O)c6cccc7cccc5c67)c4)c4ccccc43)[C@@H]2C)cc1 | 0.862 | -4.55 (inactive) | -0.765 (inactive) | 11 (active) | -1.41 (inactive) | 0.159 | -0.0107 | 1.39 | 0.736 | 2.23 |
